Source: PubChem BioAssay (NCI)
About 83,000 compounds went through this panel and 20% of them were active in at least one assay; those are over-represented in the sample as a whole.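 Assay: single dose, 48 h. Readout: percent growth (0 = no net growth; negative = cell death). Active: <10.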 Values without a mark were called inactive. The source made the active and inactive calls.

What follows are molecules tested on BT-549 breast (assay: NCI-60 one-dose screen, 48 h (100 = growth as untreated, 0 = no growth, -100 = all killed)). Settings: 10 µM unless noted.

Going from COc1ccc(/C=C/c2nc(-c3n[nH]c(=O)n3-c3ccccc3)c3ccccc3n2)cc1 to O=C(Cn1cccc(Nc2ccccc2)c1=O)Nc1ccccc1, the growth falls from 111% to 106%.

Compared with COc1ccc(-c2n[nH]nc2-c2csc3ccccc23)cc1OC, COc1cc(-c2nc3ccccc3[nH]2)ccc1OCc1nnc(-c2ccc(CC(C)C)cc2)o1 is higher in growth: 16.9% for the first, 88.5% for the second.

First: CSc1nc(-c2cccc(NC(=O)CCl)c2)c(C#N)c(=O)n1C
Second: CSc1nc(NCCO)c(C#N)c(-c2cccc([N+](=O)[O-])c2)n1
The growth of the first is lower: 53.4% for the first, 96.6% for the second.

Going from Cc1cc(C)c2nc3nc(C)cc(C)c3c(N)c2c1 to COC[C@H](C)n1c(C2CCOCC2)nc2cnc3cc(-c4c(C)noc4C)c(OC)cc3c21, the growth rises from 56.1% to 69.2%.

Compared with Cc1nn(-c2cc(=O)[nH]c3ccccc23)c(N)c1C#N, O=c1nc2oc3ccc4ccccc4c3cc-2s1 is lower in growth: 110% for the first, 49% for the second.

Compared with CCOC(=O)c1c(C(=O)OCC)c2cc(-c3ccn4c(C(=O)c5ccccc5)c(C(=O)OCC)c(C(=O)OCC)c4c3)ccn2c1C(=O)c1ccccc1, CCOC(=O)c1cc(C(=O)c2ccc(O)c(O)c2)n2ccc(-c3ccn4c(C(=O)c5ccc(O)c(O)c5)cc(C(=O)OCC)c4c3)cc12 is higher in growth: 93.4% for the first, 96% for the second.

First: CNC(=O)c1cc(Oc2ccc(NC(=O)Nc3ccc(Cl)c(SC)c3)c(F)c2)ccn1
Second: COc1ccc(-n2nc(C)c3c(Nc4ccc(NC(=O)Nc5cc(C(F)(F)F)ccc5F)cc4)ncnc32)cc1
The growth of the first is lower: 64.7% for the first, 65.4% for the second.

Going from CN(C)C(=S)N=Nc1c(O)[nH]c2ccccc12 to CN(C)CCN1C(=O)c2cccc3c(N)ccc(c23)C1=O, the growth rises from 30.7% to 89.9%.

First: CC(=O)O[C@H]1CC[C@]2(C)[C@H]3CC=C4[C@@H]5CC(C)(C)CC[C@]5(C(=O)NCCNCCN)CC[C@@]4(C)[C@]3(C)CC[C@H]2C1(C)C
Second: COCCNc1ccc2c3c(cccc13)C(=O)N(CCN(C)C)C2=O
The growth of the first is higher: 92.8% for the first, 17.7% for the second.

First: COc1cc(/C=C/C(=O)c2c(C)oc3nc[nH]c(=O)c23)cc(OC)c1OC
Second: COc1cc(C2CC(=O)c3ccccc3N2)cc(OC)c1OC (centres undefined)
The growth of the first is lower: 72.6% for the first, 104% for the second.

Going from Cn1cc(-c2nonc2-c2c[nH]c3ccc(F)cc23)c2cccnc21 to FC(F)(F)c1ccc(-c2cn3nc(-c4c[nH]c5ccc(Br)cc45)sc3n2)cc1, the growth rises from 93.1% to 105%.

Going from COc1cc2c(cc1-c1c(C)noc1C)ncc1nc(C3CCOCC3)n([C@H](C)COC(F)F)c12 to CCN(CC)c1ccc(-c2cc(-c3cc(OC)c(OC)c(OC)c3)nc(N3CCOCC3)c2C#N)cc1, the growth falls from 68.8% to 38.6%.

First: CC1=C[C@H]2c3c(c(O)c(O)c4oc5cc(O)ccc5c(=O)c34)[C@H](c3cc(O)c(O)c4oc5cc(O)ccc5c(=O)c34)[C@H]2C(C)(C)C1
Second: O=C(/C=C/c1cc(CN2CCOCC2)c(O)c2ncccc12)c1cc(CN2CCOCC2)c(O)c2ncccc12
The growth of the first is higher: 31.4% for the first, 12.8% for the second.

Compared with COc1cc(-c2nn(-c3ccc(Br)cc3)cc2C(=O)O)ccc1O, Cc1ccc(C2=NN3C(C2)c2cc(Br)ccc2OC32CCN(Cc3ccccc3)CC2)o1 (centres undefined) is lower in growth: 98.8% for the first, 92.4% for the second.

First: CC1=NN(c2nc(-c3ccc(Cl)cc3)c(C#N)c(N3CCOCC3)n2)C(=O)C1
Second: COc1ccc(/C=C(\C#N)C(=O)Nc2cccc(Nc3nc(SC)nc(-c4cccc([N+](=O)[O-])c4)c3C#N)c2)cc1OC
The growth of the first is lower: 66.1% for the first, 95.9% for the second.

Compared with Cc1nc2ccccc2n1C(=O)C[C@@H]1NC(=S)NC1=O, O=C1c2cc3c(cc2-c2c1c1cc(F)c(F)cc1c(=O)n2CCCn1ccnc1)OCO3 is lower in growth: 95.5% for the first, 12.5% for the second.

With O=C1c2cc3c(cc2-c2c1c1ccc(F)cc1c(=O)n2CCCNCCO)OCO3 the growth was -20% (active).
With CCN=C1C=CC(=C(c2ccc(N)cc2)c2ccc(N(CC)CC)c(C)c2)C=C1 the growth was -31.8% (active).
For COc1ccc(/C=C\c2cc(OC)c(OC)c(OC)c2)cc1OC(=O)c1cccc(Cn2cc(CCOC(=O)[C@H](N)Cc3cn(C)c4ccccc34)nn2)c1, the growth was 3.82% (active).
In the case of Cc1cc(N2CCSCC2)nc(NC2CCCC(Nc3ccnc4cc(Cl)ccc34)C2)n1 (centres undefined), the growth is reported as -60.2% (active).
With CCN(CC)CCCCNc1c2ccc(Cl)cc2nc2ccc(OC)cc12 the growth was -29.5% (active).
For COc1cc(-c2nc3ccccc3[nH]2)ccc1OCC(=O)N=Nc1c(O)[nH]c2ccc(Cl)cc12, the growth was 9.87% (active).
COc1cc(-c2nc3cc(Cl)c(Cl)cc3[nH]2)ccc1OCC(=O)N=Nc1c(O)[nH]c2ccccc12 was tested, and the growth was -90.3% (active).
